Results on 40 sequences are retold here after the supplement of paper PMC6555819.

The subject of this assay is PPARa:RXRa (NR concentration 270 nM, RXRa partner concentration 90 nM). As to the kind of experiment: PBM binding z-score (relative to random genomic background probes); higher = stronger binding; sequences stand for … in GC…GCGATTGACAGCGTAGAATGAAGG
How it is done: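 Protein-binding microarray (Agilent 4x180K custom design, double-stranded 60-nt probes: 5' GC cap, 34-nt variable region, 24-nt constant primer region; full probe sequence given). Purified or IVT nuclear receptor:RXRα heterodimers (3:1 NR:RXRα, mostly 270:90 nM) or homodimers were incubated for 1 h in PBS with 2% milk and no ligand, then detected with Alexa488 antibodies. Fluorescence from o1-orientation probes (~5 replicates averaged) was converted to z-scores against 500 random hg19 background probes. Variable regions are seed direct-repeat (DR0–DR5) sites, all their single-nucleotide variants and half-site ablations.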
In turn, ATATGTAGGTTAGCTGGGGTCCTTCAGACTAGGC displayed a PBM binding z-score of 2.78. With AGTCAAAGTGCATCTAGGTAACGTAAGATATGCT, the PBM binding z-score was 1.21. To CGAACTAGGTCAAGGGACAGTGAAAGGCGACGTA belongs 4.78; to CCTTACGGGTCACTCCAGGTCATAGCATCGGAGT, 4.91; to TAGCCTAGGTCGTTCAGGGGCCAGTATAGAAAGC, 0.74. To CGTCCAAGGTCATTGGAGGTCAGTGAAGACAGAT belongs 5.85; to CCTACTGGGCCACTAAAGGTCATTGATTCAGTGA, 4.62. In the case of TTACCAAGGTGAAAGGTCGTTGCTGCACGCCTTG it was 5.33; in that of CAAACCAGGTCAAGAGGTCAAAGTCCGCTTCCCG, 6.68. CGTCTAAGGTCATAGGAGGTCAGTGAAGACAGAT gave a PBM binding z-score of 6.24. In the case of ACGCGGAGGACAAAGGTCAGAGCTACGCCAGTGA it was 4.75; in that of CCTACTGGGCCAAAGGTGATTGATTCCAATGCTC, 4.5; in that of CAAACTAGGTCACGAGAGGTCAAAGTCGAATGAC, 6.78. Turning to CGTTCAAGGTCAAAGGTCAGTGAAGAGATGACGG, the PBM binding z-score worked out at 7.05. In the case of GGAACGAGGGCATTCGAGTTCATAGCATGGCGAT it was 2.7; in that of TAGCCTAGGGCATTCAGGGGCCAGTATAGAAAGC, 0.0278; in that of TCTTGTAGATCGATAGAGGTTAAGAAAGTGCGCT, 1.48. In the case of CAAACTAGGTCACTAAAGGTCAAAGTCGAATGAC it was 6.51; in that of GCTAGTTGGTCAGTAAAAGGTGACACACCGGTCG, 1.54. In the case of CGTACAAGGTCAAAGGTCAGTGAAGAGATGACGG it was 7.11; in that of CGAACTAGGTCATCCAGGACCGTGAATACATTGA, 4.4.

As to TGTCAAAGTTCAAAGGTGACGTAAGTATCCACAC, the PBM binding z-score was 6.09. On to CGTCAAAGTTCAACTGAGGTAACGTAAAGCACGC, for which the PBM binding z-score stood at 5.29. To CCTAGCAGGCCAATCTAGGTCACTCAAGGCTTGA belongs 3.15; to TATAAAGGGTCAAAGGCCAGAGTACGAATGTCGA, 6.43. In the case of CCTACTGGGTCACGAAAGGTCATTGATTCAGTGA it was 6.44; in that of ATATGTAGGTTAGGGGTCATTCAGGTTGGTTCGC, 6.51; in that of TATACAAGGTCAAAGGCCAGAGTACGAATGTCGA, 6.24. In turn, AAAACAGGGTCATCGTAGGCCAGAGTACGCACAG registered a PBM binding z-score of 6.26. To AATACAGGGTGACTAGGCCAGAGTAGGTACGAAT belongs 1.7; to TCTGCTAGGTCATCGATGGTCAGCTAATCTGCTA, 3.2; to CCTACTCGGCCAAAAAGGTCATTGATGCCGATAA, 4.87. To CGTCCAAGGTCATATGAGGTCAGTGAAGACAGAT belongs 5.65; to CGTCCAAGGTCAAGGTCAATGAAAGAGACTCGAA, 6. In the case of CCTACTGGGCCATTCAGAGGTCAATGATCATATG it was 3.87; in that of CCTACTGGGCCAAAAAGGTCATTGATGCCGATAA, 4.51. CGTCCAAAGTCAAAGGTCAGTGAAGAGATGACGG gave a PBM binding z-score of 5.06. In the case of AGAATGAGGTCACCAAAGATCAGGGAAACGCTTG it was 6.33; in that of GCTAGTTGGTCAGTAAAATGTCACACACCGGTCG, -0.0403; in that of CGTCAAAGTTCAACTAAGGTCACGTAAAGCACGC, 6.28.
